# Source: the supplement of paper PMC6555819
# Assays:
# Assay in all cases: PBM binding z-score (relative to random genomic background probes); higher = stronger binding; sequences stand for … in GC…GCGATTGACAGCGTAGAATGAAGG
# [1] = test system: RARb homodimer (NR concentration 270 nM)
# Method in brief: (§1)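 Random background probes are the reference for binding z-scores. These scores derive from regression-normalized fluorescence on custom Agilent 4×180K protein-binding microarrays incubated 1 h with ligand-free nuclear receptor dimers. Binding was detected with antibodies against each partner (one per run).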
# [2] = test system: RARg:RXRa (NR concentration 270 nM, RXRa partner concentration 90 nM)
# Method in brief: as §1
# [3] = test system: RARg homodimer (NR concentration 270 nM)
# Method in brief: as §1
# [4] = test system: RXRa DBDmut IVT, anti-RXR (DBD mutation: RXRa K156A/R161A, NR concentration 90 nM)
# Method in brief: as §1
# [5] = test system: RXRa homodimer (NR concentration 180 nM)
# Method in brief: as §1
# [6] = test system: THRa:RXRa (NR concentration 90 nM, RXRa partner concentration 90 nM)
# Method in brief: as §1
# [7] = test system: THRa homodimer (NR concentration 90 nM)
# Method in brief: as §1
# [8] = test system: VDR homodimer (NR concentration 270 nM)
# Method in brief: as §1
Sequence,PBM binding z-score [1],PBM binding z-score [2],PBM binding z-score [3],PBM binding z-score [4],PBM binding z-score [5],PBM binding z-score [6],PBM binding z-score [7],PBM binding z-score [8]
CCTACTGGGCCATTCAGAGGTCCTTGATCATATG,0.208,-0.0281,-0.184,-0.26,-0.29,-0.305,-0.128,-0.336
ACTAGCAGGCCAAGTTTAGGTCACTCAAACAAAG,2.6,3,2.44,0.0394,0.727,3.43,2.59,0.966
CTACCATGGTGAACAAGGTCGTTGATTACTATTC,1.04,0.598,0.184,0.982,0.913,1.99,1.1,1.41
CTGACTGGGGCAGAAAGGTTACCATACCATCCGG,2.57,2.08,1.66,-0.154,1.88,1.34,-0.00368,0.339
CGTCCAAGGTCATAGGAGGGCAGTGAAGACAGAT,4.01,5.77,5.89,3.81,5.44,4.83,2.17,3.3
CAAACTAAGTCAAAGGTCAAAGTCGAGCCAACCA,4.68,6.82,5.86,2.2,8.46,3.74,0.739,2.93
ATCTCTAGGTACCCAAGTTCAGTGAATGCCGAAC,1.41,0.712,0.515,1.14,0.528,0.968,0.385,2
CGTCAAAGTTCAACTAAGGTAACGGAAAGCACGC,4.39,5.99,6.88,4.63,5.09,5.24,1.9,3.47
CGAACTAGCTCATCCAGGACAGTGAATACATTGA,0.118,-0.191,0.156,0.64,0.0877,1,0.936,0.271
CGAACTAGGTCAAGGACAGTGCATCTCCGCACGC,3.51,4.21,4.75,1.45,2.72,3.28,2.03,0.69
TAGCCTAGGTCATATCGGGCCAGTATACGCTATA,2.44,3.33,3.95,1.17,2.49,4.54,0.783,0.939
ATCTCTCGGTAACAAGTTCAGTGAAAGAGAGGAC,1.84,0.867,1.2,0.226,0.539,0.976,0.753,2.29
CGTCCAAGGTCAATGCCAGGTCAGTGAAAGCATT,4.92,7.69,6.75,3.86,5.27,4.71,3.6,3.03
CAAACTAGGTCATGAAAGGTCAAAGTCGAATGAC,5.55,7.46,7.78,2.45,7.87,5.19,2.21,4.05
GCGTATAGGTAATACAAGGTGAAAGTCCGATTGT,0.95,0.423,0.499,0.141,0.647,4.35,1.03,0.00145
TCTACTAGTTGAAGGGCAACCGACGAGTCCGTTT,0.815,0.16,0.311,1.11,0.353,-0.216,-0.254,0.707
CCAACTGGGGCATAAGGTTACCATAAGCCAGCCC,1.68,1.52,1.12,-0.33,1.24,1.97,1.29,0.0835
TCATATAGGTAAGACAGGTGAAAGTCGGCATCTA,0.625,0.754,0.411,1.36,1.02,0.828,0.209,0.18
GATACAGGGTCACCTAGAGGCCAGAGTATGGAAA,3.89,7.38,5.66,2.02,6.04,3.91,1.32,1.97

Sequence,PBM binding z-score [1],PBM binding z-score [2],PBM binding z-score [3],PBM binding z-score [4],PBM binding z-score [5],PBM binding z-score [6],PBM binding z-score [7],PBM binding z-score [8]
ATCTCTAGGTAACCAAGTTCAGTGTATGCCGAAC,1.47,0.771,0.637,0.982,0.429,1.48,0.867,2.85
CCATACGGGTCACTCCAGGTTATAGCATCGGAGT,2.96,4.24,3.85,0.942,4.03,5.15,0.591,1.76
ACTATTAGTTGAGACGAGGGCAGCCGATAGGTTG,0.756,0.374,0.715,0.298,0.449,2.02,0.0606,0.189
CCTTACGGGTCACGAGGCTATAGCACGACGAGCG,3.24,5.45,5,0.992,6.22,3.16,0.466,0.849
TGGATGAGGTTATAAGATCAGGGAACGTTGCAAA,0.465,1.53,1.24,0.341,1.97,1.91,0.397,0.65
TCGAATAGGTTACCAATGGGGCATTCAGCTTTCT,1.21,2.11,0.782,1.09,1.39,0.655,-0.381,-0.151
ATATGTAGGTTAGCTGGGGTAATTCAGACTAGGC,0.856,0.69,0.761,0.642,0.773,3.87,0.672,0.606
CGTCCAAGGTCAAAGGAGGTCAGTGAAGACAGAT,5.57,6.67,7.08,3.52,6.32,5.42,2.98,4.01
AGAACGAGGGCAATGACTTGATAGCACGGGTGGC,1.08,1.18,1.67,1.64,1.08,0.826,0.042,0.435
TCTAGCATGCCAGAGGGTCACTCAAGAGGTACGG,2.71,2.48,2.22,0.0251,2.7,1.7,-0.281,0.555
GCAGCCAGGTGAAACGCAGGTAACTCAGGGTGGC,-0.292,0.262,-0.109,-0.94,0.157,1.68,-0.396,-0.939
GCGACTGGGGCAAAGCAGGTTACTATAAGGTTGG,0.948,0.427,0.689,0.143,0.276,2.81,0.101,-0.0549
AATACAGGTTCACTAGGCCAGAGTAGGTACGAAT,1.25,1.84,1.4,4.16,2.15,1.12,0.232,4.64
CTCGAAAGGCCGGTTGAGGTGAGTATACGGATAA,0.451,0.273,0.383,-0.239,-0.037,3.54,0.438,-0.821
TTACCAAGGTGTAAGGTCGTTGATGCACGCCTTG,0.961,0.528,0.368,0.411,1.35,2.49,1.59,1.62
ACTATTAGTTGACACGAGGGCAACCGATAGGTTG,1.76,1.56,1.34,0.816,1.22,3.07,0.699,1.07
GCTTACGGGTCAAAGGTTATAGGATGAATAGAAT,3.6,6.89,4.67,2.7,9.57,3.78,0.0155,1.65
ATATGTACGTTAGCTGGGGTCATTCAGACTAGGC,3.2,3.67,2.5,2.23,5.37,4.01,3.2,5.16
CTACCAAGGTGCACAAGGTCGTTGATTACTATTC,1.71,1.29,0.782,1.8,1.42,2.14,1.21,2.73

Sequence,PBM binding z-score [1],PBM binding z-score [2],PBM binding z-score [3],PBM binding z-score [4],PBM binding z-score [5],PBM binding z-score [6],PBM binding z-score [7],PBM binding z-score [8]
ATCTCTAGGTAACAAGTTCAGTAAAAGAGAGGAC,2.18,1.21,1.6,1.08,1.1,1.85,1.12,2.15
CCTACTGGGCCATTCAGAGGTCATGGATCATATG,4.22,4.63,3.45,0.21,4.21,3.64,1.55,2.09
TCTTGTAGTTCAGCAGGTTAAGAAAGCTGGCCAA,1.53,1.8,1.25,1.53,1.12,0.683,0.0556,0.942
ATCTCTAGGTAAAGATAGTGCAGTGAATGCAAAT,-0.372,0.0561,0.36,-0.368,0.254,0.223,-0.337,-0.144
GCTGCTAGGTCAACTGATGGTCAGCCAAAGCTCG,3.68,5.01,5.1,1.7,2.89,2.86,0.852,-0.263
CAAACTAGGTTACGAAAGGTCAAAGTCGAATGAC,5,6.3,5.88,1.6,6.62,4.48,1.51,2.58
CGTCCAAGGTCAGAGAGGTCAATGAATGCCGAGT,5.42,7,7.52,3.55,6.58,4.53,2.88,6.88
CCTATTAGTTGACCATAAGGGCAACGGAAGCTCG,1.92,1.29,0.865,0.278,0.632,1.84,1.47,0.902
CCTTACGGGTCAAGTTTATAGCACGGGTGGTACG,3.32,5.13,4.78,2.07,5.03,2.56,0.164,3.09
TCTATTAGTTGATTAGGGCAACAGAAACAGCGGA,0.664,0.691,0.686,0.926,0.691,0.607,0.289,0.253
GATACAGGGTCAGCTAGAGGCCAGAGAATGGAAA,3.39,6.83,5.12,1.73,4.78,3.35,0.483,0.71
CAAACTAGGACAAGGTCAAAGTCGGTTTGTGCCA,3.66,4.2,3.68,2.27,4.36,3.84,2.86,3.88
CCTGCTAGGCCAATGGTCAGCTAAAGCAGCTCGC,0.323,-0.216,0.173,-0.154,-0.899,-0.489,-0.709,-0.962
ACTAGCAGGCCAAGTTGGGGTCACTCAAACAAAG,3.81,4.97,3.25,0.825,5.2,4.16,2.89,3.34
CATACAGGGTCAGCTAGGCCAGACTAGGGACGGC,3.19,4.5,4.67,1.37,3.99,3.16,1.06,1.2
CTCGAAAGGCCGTGCTCAGGTGAGTATACCAAAC,0.384,0.136,0.46,0.0515,-0.297,1.61,0.381,-0.249
CAAACTAGGACACGAAAGGTCAAAGTCGAATGAC,4.86,5.9,5.66,1.45,6.74,4.08,1.94,2.91
ACTAGTTGGTCAGTTGAGGTCACACACAATTCGG,4.23,3.87,4.02,1.51,4.05,5.15,5.39,4.05
TAGCCTAGGTCATGAGGGCCAGTATAGTGTCGGC,3.01,4.06,4.57,0.234,3.23,3.04,0.958,0.404
